Growth inhibition data for 10 molecules are collected here from PubChem BioAssay (NCI).

Test [1] is described as follows: NCI Yeast Anticancer Drug Screen. Data for the rad50 strain (AID 155).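 Further: 0% = growth of vehicle-only cultures of the same strain.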 Particulars: S. cerevisiae rad50 strain growth inhibition, active compounds read high. In short, it runs like this:
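Cells are treated with compound, grown, and their growth is then scored against vehicle-only cultures of the same repair-deficient yeast strain.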

The nature of test [2]: NCI Yeast Anticancer Drug Screen. Data for the mec2-1 strain (AID 157). Particulars: S. cerevisiae mec2-1 strain, active compounds read high. In short, it runs like this: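 Cells of the genetically defined mec2-1 yeast strain are incubated with test compound. Inhibition of growth is calculated against vehicle-treated controls.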
A short description of test [3]: NCI Yeast Anticancer Drug Screen. Data for the sgs1 mgt1 strain (AID 161).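 Further: 0% = growth of cultures given vehicle only.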 Particulars: S. cerevisiae sgs1 mgt1 strain, active compounds read high. In short, it runs like this:
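Read-out: growth inhibition vs vehicle controls. Cells: mutant yeast strain deficient in DNA damage repair.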

Test [4] in a line: NCI Yeast Anticancer Drug Screen. Data for the cln2 rad14 strain (AID 165).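 Further: 0% = growth equal to vehicle treated cultures.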 Particulars: S. cerevisiae cln2 rad14 strain, active compounds read high. In short, it runs like this: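 The screen exposed genetically defined yeast (cln2 rad14) to test compounds and scored growth inhibition relative to vehicle-treated controls.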
Test [5] is described as follows: NCI Yeast Anticancer Drug Screen. Data for the bub3 strain (AID 167). Particulars: S. cerevisiae bub3 mutant strain, active compounds read high. In short, it runs like this:
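Part of a panel of yeast mutants defective in DNA damage repair or cell cycle regulation. Each strain is grown with compound, and inhibition is calculated relative to solvent-treated cultures.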

Test [6] is described as follows: NCI Yeast Anticancer Drug Screen. Data for the mlh1 rad18 strain (AID 175). To be noted: S. cerevisiae mlh1 rad18 strain growth inhibition, active compounds read high. In short, it runs like this:
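Compound-treated yeast growth, normalised to vehicle controls. Strain bears defined DNA repair mutations.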

Setting [7] is: at 5.0 µM (retest, dose inferred, filed as 0.5).
Where [8] appears, read: at 50.0 µM (retest, dose inferred, filed as 5.0).

Compounds without any hit were thinned out: in the full panel of roughly 79,000, 15% have a hit. Values without a mark were called inactive. Active and inactive are the calls of the source. No stated cut-off is given here; in the data, active means growth inhibition above about 70%; inactive means the rest.

Take `Nc1cc(Cl)ccc1C(=O)O`: the growth inhibition was 34% in test [1] (setting [7]); 78% (active) in test [1] (setting [8]); 81.2% (active) in test [1] (at 50.0 µM); 7% in test [2] (setting [7]); 32% in test [2] (setting [8]); 91.7% (active) in test [2] (at 50.0 µM). For the same molecule, the growth inhibition in test [3] (setting [7]) was 14%; in test [3] (setting [8]) it was 39%; in test [3] (at 50.0 µM), 49.8%; in test [4] (setting [7]), -2%; in test [4] (setting [8]), 30%; in test [4] (at 50.0 µM), 42.7%. The growth inhibition in test [5] (setting [7]) was 3%; in test [5] (setting [8]), 50%; in test [5] (at 50.0 µM), 96.4% (active); in test [6] (setting [7]), 21%; in test [6] (setting [8]) it was 59%; in test [6] (at 50.0 µM), 50.2%.
`O=C(Cc1ccccc1)NC(C(=O)c1ccccc1)c1ccccc1` (stereo not given): the growth inhibition in test [1] (setting [7]) is 36%; in test [1] (setting [8]) it was 55%; in test [1] (at 50.0 µM), 75.5% (active); in test [2] (setting [7]) it was 21%; in test [2] (setting [8]), 40%; in test [2] (at 50.0 µM) it was 31.1%. For the same molecule, the growth inhibition was 36% in test [3] (setting [7]); 47% in test [3] (setting [8]); 72.2% (active) in test [3] (at 50.0 µM); 25% in test [4] (setting [7]); 26% in test [4] (setting [8]); 57% in test [4] (at 50.0 µM). Further, the growth inhibition was 48% in test [5] (setting [7]); 72% (active) in test [5] (setting [8]); 83.2% (active) in test [5] (at 50.0 µM); 35% in test [6] (setting [7]); 53% in test [6] (setting [8]); 73.7% (active) in test [6] (at 50.0 µM).
Regarding `CC(C)(C)c1cc2c3c(c1)Oc1cc(C(C)(C)C)cc4c1C3(O)c1c(cc(C(C)(C)C)cc1O4)O2`, the growth inhibition is 19% in test [1] (setting [7]); 99% (active) in test [1] (setting [8]); 89.8% (active) in test [1] (at 50.0 µM); 22% in test [2] (setting [7]); 100% (active) in test [2] (setting [8]); 88.5% (active) in test [2] (at 50.0 µM). Besides, the growth inhibition is -5% in test [3] (setting [7]); 99% (active) in test [3] (setting [8]); 86.4% (active) in test [3] (at 50.0 µM); 14% in test [4] (setting [7]); 98% (active) in test [4] (setting [8]); 87.3% (active) in test [4] (at 50.0 µM). In addition, the growth inhibition in test [5] (setting [7]) is 12%; in test [5] (setting [8]), 98% (active); in test [5] (at 50.0 µM), 84.7% (active); in test [6] (setting [7]) it was 14%; in test [6] (setting [8]), 100% (active); in test [6] (at 50.0 µM), 87.7% (active).
As for `CC(=O)Oc1c(Br)cc(Br)cc1Br`, the growth inhibition in test [1] (setting [7]) was 4%; in test [1] (setting [8]) it was -4%; in test [1] (at 50.0 µM), 9.35%; in test [2] (setting [7]), -5%; in test [2] (setting [8]), -34%; in test [2] (at 50.0 µM), 6.7%. In addition, the growth inhibition in test [3] (setting [7]) was 10%; in test [3] (setting [8]) it was 4%; in test [3] (at 50.0 µM), 4.5%; in test [4] (setting [7]), 2%; in test [4] (setting [8]), -2%; in test [4] (at 50.0 µM), 1.2%. The growth inhibition is 10% in test [5] (setting [7]); 6% in test [5] (setting [8]); 9.1% in test [5] (at 50.0 µM); 13% in test [6] (setting [7]); 20% in test [6] (setting [8]); 0.9% in test [6] (at 50.0 µM).
With `O=C(O)/C(=C/c1ccccc1)c1ccccc1.[Ag]`, the growth inhibition was 99% (active) in test [1] (setting [7]); 99% (active) in test [1] (setting [8]); 99.4% (active) in test [1] (at 50.0 µM); 100% (active) in test [2] (setting [7]); 99% (active) in test [2] (setting [8]); 94.5% (active) in test [2] (at 50.0 µM). The growth inhibition in test [3] (setting [7]) is 100% (active); in test [3] (setting [8]), 100% (active); in test [3] (at 50.0 µM), 99.3% (active); in test [4] (setting [7]), -14%; in test [4] (setting [8]) it was 99% (active); in test [4] (at 50.0 µM) it was 78.8% (active). For the same molecule, the growth inhibition in test [5] (setting [7]) is 100% (active); in test [5] (setting [8]), 98% (active); in test [5] (at 50.0 µM), 93.7% (active); in test [6] (setting [7]), 99% (active); in test [6] (setting [8]), 99% (active); in test [6] (at 50.0 µM), 99.4% (active).
`C[C@]12CC[C@H](O)C[C@@H]1CC[C@@H]1[C@@H]2CC[C@]2(C)C=CC[C@@H]12`: the growth inhibition in test [1] (setting [7]) is -3%; in test [1] (setting [8]), 2%; in test [1] (at 50.0 µM), 49.4%; in test [2] (setting [7]), -7%; in test [2] (setting [8]), -4%; in test [2] (at 50.0 µM), 33.4%. The growth inhibition in test [3] (setting [7]) was -21%; in test [3] (setting [8]), 1%; in test [3] (at 50.0 µM), 46.8%; in test [4] (setting [7]) it was -6%; in test [4] (setting [8]) it was 0%; in test [4] (at 50.0 µM), 77.5% (active). Further, the growth inhibition is 9% in test [5] (setting [7]); 23% in test [5] (setting [8]); 95.1% (active) in test [5] (at 50.0 µM); -24% in test [6] (setting [7]); 33% in test [6] (setting [8]); 58.8% in test [6] (at 50.0 µM).
Regarding `COc1cc(C2c3cc4c(cc3OC3(O)C=C(C)OC(=O)C23)OCO4)cc(OC)c1OC` (stereo not given), the growth inhibition in test [1] (setting [7]) was 5%; in test [1] (setting [8]), -5%; in test [1] (at 50.0 µM), 12.1%; in test [2] (setting [7]), 4%; in test [2] (setting [8]), -4%; in test [2] (at 50.0 µM), 30%. The growth inhibition is 0% in test [3] (setting [7]); -22% in test [3] (setting [8]); 13.4% in test [3] (at 50.0 µM); 0% in test [4] (setting [7]); 5% in test [4] (setting [8]); 9.5% in test [4] (at 50.0 µM). Also, the growth inhibition was -1% in test [5] (setting [7]); -3% in test [5] (setting [8]); 92.3% (active) in test [5] (at 50.0 µM); 1% in test [6] (setting [7]); -10% in test [6] (setting [8]); 29.9% in test [6] (at 50.0 µM).
Consider `CCCCCCCCCCCC(=O)OCCOP(=O)(OCC)OCC`, for which the growth inhibition was -1% in test [1] (setting [7]); 91% (active) in test [1] (setting [8]); 87.2% (active) in test [1] (at 50.0 µM); 2% in test [2] (setting [7]); 98% (active) in test [2] (setting [8]); 20.9% in test [2] (at 50.0 µM). The growth inhibition in test [3] (setting [7]) was 4%; in test [3] (setting [8]), 99% (active); in test [3] (at 50.0 µM) it was 96.5% (active); in test [4] (setting [7]) it was -4%; in test [4] (setting [8]), 97% (active); in test [4] (at 50.0 µM), 74.7% (active). The growth inhibition is -1% in test [5] (setting [7]); 97% (active) in test [5] (setting [8]); -9.15% in test [5] (at 50.0 µM); -1% in test [6] (setting [7]); 98% (active) in test [6] (setting [8]); 79.2% (active) in test [6] (at 50.0 µM).
Take `CC1COC(=O)O1` (stereo not given): the growth inhibition is -31% in test [1] (setting [7]); -1% in test [1] (setting [8]); -4.85% in test [1] (at 50.0 µM); -3% in test [2] (setting [7]); -2% in test [2] (setting [8]); -2.35% in test [2] (at 50.0 µM). The growth inhibition is 6% in test [3] (setting [7]); 6% in test [3] (setting [8]); 6% in test [3] (at 50.0 µM); 6% in test [4] (setting [7]); 2% in test [4] (setting [8]); 15.2% in test [4] (at 50.0 µM). Further, the growth inhibition in test [5] (setting [7]) was 3%; in test [5] (setting [8]), 4%; in test [5] (at 50.0 µM), -2%; in test [6] (setting [7]), 7%; in test [6] (setting [8]), 18%; in test [6] (at 50.0 µM) it was 15.8%.
Consider `COc1cccc2c1S(=O)(=O)C(c1ccccc1)=CC2=O`, for which the growth inhibition in test [1] (setting [7]) is 45%; in test [1] (setting [8]), 99% (active); in test [1] (at 50.0 µM), 99.5% (active); in test [2] (setting [7]), 48%; in test [2] (setting [8]) it was 99% (active); in test [2] (at 50.0 µM) it was 99.2% (active). Also, the growth inhibition is 55% in test [3] (setting [7]); 99% (active) in test [3] (setting [8]); 99.4% (active) in test [3] (at 50.0 µM); 12% in test [4] (setting [7]); 98% (active) in test [4] (setting [8]); 98.7% (active) in test [4] (at 50.0 µM). Besides, the growth inhibition in test [5] (setting [7]) is 58%; in test [5] (setting [8]), 97% (active); in test [5] (at 50.0 µM), 99.7% (active); in test [6] (setting [7]), 69%; in test [6] (setting [8]), 99% (active); in test [6] (at 50.0 µM), 99.5% (active).
